This note sets out measurements from PubChem BioAssay (EPA / NIEHS).

Assay [1] in a line: APR_HepG2_NuclearSize_72hr: Apredica 72-hour HepG2 Assay for Nuclear Size (AID 2282925). The following applies: high-content imaging, actives raise or lower the signal. The essentials:
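HepG2; cpd 0.39–200 uM, 10 conc, duplicate; 72 h; DMSO 0.5% v/v; fix 3.7% formaldehyde 30 min RT; Triton permeabilization; Hoechst 2 ug/mL; HCS imaging 20x; nuclear diameter; gain/loss fit vs DMSO.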

Assay [2] can be described thus: ATG_CRE_CIS: Attagene CIS-FACTORIAL HepG2 Assay for human cAMP Responsive Element (CRE) binding protein 3 (AID 2282926). The following applies: HepG2 CRE cis-reporter, Attagene multiplexed mRNA; actives raise or lower the signal. Summed up: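 HepG2 cells transiently transfected with a multiplexed reporter library (CRE-driven unit among them) were dosed for 24 h. Reporter mRNA was quantified by RT-PCR, fluorescent labelling, HpaI digestion and capillary electrophoresis, with bidirectional fitting against DMSO baseline.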

In assay [3] the target is CCAAT/enhancer-binding protein beta (Homo sapiens) (UniProt P17676). Put plainly: ATG_C_EBP_CIS: Attagene CIS-FACTORIAL HepG2 Assay for human CCAAT/Enhancer Binding Protein (C/EBP) beta (AID 2282927). The following applies: HepG2 Attagene cis-factorial transcription factor reporter; actives raise or lower the signal. Summed up: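 Endogenous C/EBPb-driven reporter transcripts measured in transfected human HepG2 cells at 24 h via RT-PCR and capillary electrophoresis of labelled fragments. Activity fitted in both directions relative to DMSO baseline.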
CCAAT/enhancer-binding protein beta (Homo sapiens), sequence (P17676 whole entry, looked up, the tested form may be a part): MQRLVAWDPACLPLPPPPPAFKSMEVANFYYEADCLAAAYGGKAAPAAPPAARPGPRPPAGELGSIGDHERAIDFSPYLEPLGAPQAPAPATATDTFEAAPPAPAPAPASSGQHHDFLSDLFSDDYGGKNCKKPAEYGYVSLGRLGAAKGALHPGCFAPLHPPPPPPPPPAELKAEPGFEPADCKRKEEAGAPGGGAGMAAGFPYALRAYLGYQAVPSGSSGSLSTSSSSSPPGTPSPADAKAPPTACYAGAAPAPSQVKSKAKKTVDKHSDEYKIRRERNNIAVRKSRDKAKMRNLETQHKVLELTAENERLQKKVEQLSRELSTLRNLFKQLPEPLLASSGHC

Assay [4] is described as follows: ATG_CMV_CIS: Attagene CIS-FACTORIAL HepG2 Assay for human CMV (Internal Marker) (AID 2282928).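 Also: endpoint acts as a background internal control marker rather than a target.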 The following applies: HepG2 CMV promoter reporter, transcription factor profiling; actives raise or lower the signal. Summed up:
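After transient transfection of HepG2 with reporter transcription units driven by cis-regulatory promoters, cells receive test chemical for 24 h. Labeled reporter amplicons, digested with HpaI, are sized and quantified by capillary electrophoresis against DMSO.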

Assay [5] can be described thus: ATG_DR4_LXR_CIS: Attagene CIS-FACTORIAL HepG2 Assay for human Liver X Receptor (LXR), DR4 submotif (AID 2282929). The following applies: HepG2 Attagene DR4 cis-reporter, mRNA transcription; actives raise or lower the signal. Summed up: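 DR4 cis-reporter in HepG2, 24 h exposure. Detection: RT-PCR, 6-FAM labelling, CE fragment analysis. Endpoint fitted bidirectionally, DMSO = baseline.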

Assay [6] concerns the target Aryl hydrocarbon receptor (Homo sapiens) (UniProt P35869). The assay can be described thus: ATG_Ahr_CIS: Attagene CIS-FACTORIAL HepG2 Assay for human Aryl Hydrocarbon Receptor (Ahr) (AID 2282930). The following applies: HepG2 AhR cis-factorial reporter transcription; actives raise or lower the signal. Summed up: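 Reporter mRNA levels, quantified by RT-PCR and fluorescent capillary electrophoresis, reflect endogenous AhR transcriptional activity in HepG2 cells carrying transfected cis-promoter reporter constructs. Readout at 24 h post-dose; gain or loss fitted against DMSO baseline.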

The nature of assay [7]: ATG_AP_1_CIS: Attagene CIS-FACTORIAL HepG2 Assay for human Activator Protein 1 (AP-1) (AID 2282931). The following applies: HepG2 Attagene cis-factorial AP-1 reporter mRNA; actives raise or lower the signal. The essentials: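 Cis-regulated reporter units transiently expressed in HepG2 report endogenous transcription-factor activity. Signal: reporter mRNA at 24 h, via RT-PCR and fluorescent capillary electrophoresis. Endpoint derived by bidirectional fitting, DMSO as negative control.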

Assay [8] in a line: ATG_AP_2_CIS: Attagene CIS-FACTORIAL HepG2 Assay for human Activator Protein 2 (AP-2) (AID 2282932). The following applies: HepG2 AP-2 cis-reporter, Attagene transcription factor profiling; actives raise or lower the signal. Summed up:
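HepG2, transient MRTU transfection, cis-regulated reporters; 24 h compound exposure; RNA isolated, RT-PCR, 6-FAM labelling, HpaI digest, CE fluorescence. DMSO = negative control/baseline, bidirectional fit.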

Assay [9] can be described thus: ATG_BRE_CIS: Attagene CIS-FACTORIAL HepG2 Assay for human Bone Morphogenetic Protein (BMP) Response Element (BRE) (AID 2282933). The following applies: HepG2 BMP response element reporter, Attagene transcription factor profiling; actives raise or lower the signal. Summed up: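 Multiplexed cis-reporter assay, HepG2, 24 h exposure. mRNA from reporter units quantified via RT-PCR/CE; DMSO baseline; bidirectional curve fit.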

Assay [10] concerns the target Transcription factor E2F1 (Homo sapiens) (UniProt Q01094). The assay can be described thus: ATG_E2F_CIS: Attagene CIS-FACTORIAL HepG2 Assay for human E2F Transcription Factor 1 (AID 2282935). The following applies: HepG2 Attagene cis-reporter, E2F reporter RNA transcripts; actives raise or lower the signal. Summed up: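 Cis-element reporter mRNA induction in transiently transfected HepG2, 24 h exposure. Activity fitted in both directions relative to DMSO negative control.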

Assay [11] can be described thus: ATG_E_Box_CIS: Attagene CIS-FACTORIAL HepG2 Assay for human Enhancer Box (E-box) (AID 2282936). The following applies: HepG2 E-box cis-reporter transcription, actives raise or lower the signal. The essentials:
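Cells: HepG2 (human liver), transient MRTU transfection. Exposure 24 h. RNA → oligo(dT) RT → PCR → 6-FAM label → HpaI → CE. Activity fitted both directions relative to DMSO.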

A short description of assay [12]: ATG_M_61_CIS: Attagene CIS-FACTORIAL HepG2 Assay for M61 Transcription Factor (Internal Marker) (AID 2282937). The following applies: HepG2 Attagene CIS-FACTORIAL M61 internal marker reporter; actives raise or lower the signal. Summed up: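 Background-control endpoint: HepG2 cells with cis-regulated reporter constructs, 24 h exposure, reporter mRNA detected via fluorescent primer extension and capillary electrophoresis; values from bidirectional fitting with DMSO baseline.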

Assay [13] in a line: ATG_EGR_CIS: Attagene CIS-FACTORIAL HepG2 Assay for human Early Growth Response 1 (EGR1) (AID 2282938). The following applies: HepG2 Attagene CIS-FACTORIAL EGR reporter mRNA; actives raise or lower the signal. The essentials: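 Endpoint derived by bidirectional fitting versus DMSO vehicle. Method: cis-promoter reporter units transfected into HepG2, 24 h dosing, RNA isolation, RT-PCR with 6-FAM primer extension and HpaI digestion, then capillary electrophoresis fluorescence detection.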

Assay [14] in a line: ATG_M_19_CIS: Attagene CIS-FACTORIAL HepG2 Assay for M19 Transcription Factor (Internal Marker) (AID 2282939). The following applies: HepG2 Attagene CIS-FACTORIAL M19 internal marker reporter; actives raise or lower the signal. The essentials: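 Signals come from fluorescence of labelled reporter-specific PCR fragments resolved by capillary electrophoresis, following 24 h treatment of HepG2 cells transfected with cis-promoter reporter units; activity was fitted in both directions relative to DMSO.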

The nature of assay [15]: ATG_ERE_CIS: Attagene CIS-FACTORIAL HepG2 Assay for Estrogen Response Element (ERE) (AID 2282940). The following applies: HepG2 ERE cis-reporter, Attagene RNA transcript; actives raise or lower the signal. The essentials:
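Fluorescence of capillary-separated, FAM-labelled reporter cDNA fragments indicates reporter mRNA levels in HepG2 cells exposed to chemicals for 24 h. Transient transfection with cis-regulated units; data fitted in both directions against DMSO.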

Assay [16] in a line: ATG_Ets_CIS: Attagene CIS-FACTORIAL HepG2 Assay for human Erythroblast Transformation Specific (ETS) (AID 2282941). The following applies: HepG2 ETS cis-reporter transcription, actives raise or lower the signal. Summed up: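 Human HepG2 hepatoma cells were transiently transfected with promoter-driven reporter constructs and treated for 24 hours. Reporter transcripts were quantified by RT-PCR with fluorescent primer extension; bidirectional curve fitting used DMSO as reference.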

The target of assay [17] is Hepatocyte nuclear factor 3-beta (Homo sapiens) (UniProt Q9Y261). The assay can be described thus: ATG_FoxA2_CIS: Attagene CIS-FACTORIAL HepG2 Assay for human Forkhead box A2 (FOXA2) (AID 2282942). The following applies: HepG2 cis-reporter transcription factor activity, 24 h; actives raise or lower the signal. Summed up: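 Measured: reporter mRNA induction or loss in HepG2 transiently carrying multiple cis-regulated reporter units, 24 h after dosing. Quantified by RT-PCR plus capillary electrophoresis, normalised to DMSO.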
Hepatocyte nuclear factor 3-beta (Homo sapiens), sequence (Q9Y261 whole entry, looked up): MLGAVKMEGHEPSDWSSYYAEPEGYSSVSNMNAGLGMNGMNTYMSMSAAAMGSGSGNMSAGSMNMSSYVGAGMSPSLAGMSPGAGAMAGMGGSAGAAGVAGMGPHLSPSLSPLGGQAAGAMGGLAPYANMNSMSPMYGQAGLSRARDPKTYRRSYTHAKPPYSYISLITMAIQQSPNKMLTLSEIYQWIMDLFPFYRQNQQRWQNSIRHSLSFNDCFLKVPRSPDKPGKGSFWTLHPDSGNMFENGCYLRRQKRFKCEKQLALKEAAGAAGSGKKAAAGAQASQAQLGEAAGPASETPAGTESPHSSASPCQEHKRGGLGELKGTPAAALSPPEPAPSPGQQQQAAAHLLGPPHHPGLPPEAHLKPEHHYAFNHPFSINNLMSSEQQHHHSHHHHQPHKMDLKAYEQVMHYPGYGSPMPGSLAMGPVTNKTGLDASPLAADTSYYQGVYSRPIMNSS

Assay [18] is described as follows: ATG_FoxO_CIS: Attagene CIS-FACTORIAL HepG2 Assay for human Forkhead box O (FoxO) (AID 2282943). The following applies: HepG2 Attagene cis-reporter, FoxO element, mRNA; actives raise or lower the signal. Summed up:
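Endogenous transcription factor activity read from multiplexed cis-promoter reporter transcripts in transiently transfected HepG2, 24 h after dosing. Reporter RNA measured via RT-PCR plus capillary electrophoresis of FAM-labeled products; gain or loss relative to DMSO.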

A short description of assay [19]: ATG_GATA_CIS: Attagene CIS-FACTORIAL HepG2 Assay for human GATA Binding Protein (AID 2282944). The following applies: HepG2 GATA cis-element reporter, Attagene multiplex mRNA; actives raise or lower the signal. The essentials: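 After transfecting HepG2 cells with multiple cis-regulated reporter units, chemicals are dosed for 24 h; isolated RNA undergoes RT-PCR and fluorescent labeling before capillary electrophoresis, with activity expressed against DMSO.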

Assay [20] addresses Retinoic acid receptor alpha (Homo sapiens) (UniProt P10276). Put plainly: ATG_DR5_RAR_CIS: Attagene CIS-FACTORIAL HepG2 Assay for human Retinoic Acid Receptor Alpha (RARE), DR5 submotif (AID 2282934). The following applies: HepG2 Attagene cis-factorial RARE DR5 reporter, mRNA; actives raise or lower the signal. Summed up: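 Reporter transcripts from a DR5-regulated unit, measured via RT-PCR plus capillary electrophoresis, reflect endogenous RAR activity in transiently transfected human HepG2 liver cells. Exposure lasted 24 h; gain or loss of signal scored against DMSO.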

The source made the active and inactive calls. The calls were made as follows: active = hit-call score of the fitted dose curve at least 0.9, where 1 is the maximum; inactive = score below 0.9.

Aryl hydrocarbon receptor (Homo sapiens), sequence (P35869 whole entry, looked up): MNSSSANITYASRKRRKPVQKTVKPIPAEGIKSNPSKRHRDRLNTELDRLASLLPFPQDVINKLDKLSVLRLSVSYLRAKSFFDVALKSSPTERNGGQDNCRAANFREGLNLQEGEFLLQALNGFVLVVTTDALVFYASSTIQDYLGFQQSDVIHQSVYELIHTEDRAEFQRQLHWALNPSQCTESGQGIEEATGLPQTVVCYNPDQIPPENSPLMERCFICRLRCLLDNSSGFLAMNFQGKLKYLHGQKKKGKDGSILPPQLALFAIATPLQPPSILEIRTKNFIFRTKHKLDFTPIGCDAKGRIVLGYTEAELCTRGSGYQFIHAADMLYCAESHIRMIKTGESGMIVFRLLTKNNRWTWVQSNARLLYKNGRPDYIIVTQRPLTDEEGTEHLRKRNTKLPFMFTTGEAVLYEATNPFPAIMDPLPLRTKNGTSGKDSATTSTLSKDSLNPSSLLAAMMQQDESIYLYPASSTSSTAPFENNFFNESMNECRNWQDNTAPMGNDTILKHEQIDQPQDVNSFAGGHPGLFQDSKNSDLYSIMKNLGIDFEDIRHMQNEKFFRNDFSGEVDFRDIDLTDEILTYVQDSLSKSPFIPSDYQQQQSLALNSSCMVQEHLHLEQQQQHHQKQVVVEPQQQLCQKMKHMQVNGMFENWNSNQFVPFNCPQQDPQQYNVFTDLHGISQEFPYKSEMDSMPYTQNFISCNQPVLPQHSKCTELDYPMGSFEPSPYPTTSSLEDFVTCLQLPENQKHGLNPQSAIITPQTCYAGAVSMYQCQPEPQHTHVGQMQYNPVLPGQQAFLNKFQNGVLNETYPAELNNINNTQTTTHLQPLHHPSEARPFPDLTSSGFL
Transcription factor E2F1 (Homo sapiens), sequence (Q01094 whole entry, looked up): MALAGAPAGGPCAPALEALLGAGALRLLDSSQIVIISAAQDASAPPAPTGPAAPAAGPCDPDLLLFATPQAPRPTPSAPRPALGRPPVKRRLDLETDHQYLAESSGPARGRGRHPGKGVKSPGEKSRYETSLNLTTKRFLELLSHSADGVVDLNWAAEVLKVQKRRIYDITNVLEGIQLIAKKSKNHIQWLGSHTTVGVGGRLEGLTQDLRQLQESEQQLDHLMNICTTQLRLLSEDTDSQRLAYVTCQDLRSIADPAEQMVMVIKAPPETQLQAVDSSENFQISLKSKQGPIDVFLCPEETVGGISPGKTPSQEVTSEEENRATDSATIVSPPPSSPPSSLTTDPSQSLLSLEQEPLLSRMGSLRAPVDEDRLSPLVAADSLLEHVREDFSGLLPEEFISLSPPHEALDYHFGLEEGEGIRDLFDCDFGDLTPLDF
Retinoic acid receptor alpha (Homo sapiens), sequence (P10276 whole entry, looked up): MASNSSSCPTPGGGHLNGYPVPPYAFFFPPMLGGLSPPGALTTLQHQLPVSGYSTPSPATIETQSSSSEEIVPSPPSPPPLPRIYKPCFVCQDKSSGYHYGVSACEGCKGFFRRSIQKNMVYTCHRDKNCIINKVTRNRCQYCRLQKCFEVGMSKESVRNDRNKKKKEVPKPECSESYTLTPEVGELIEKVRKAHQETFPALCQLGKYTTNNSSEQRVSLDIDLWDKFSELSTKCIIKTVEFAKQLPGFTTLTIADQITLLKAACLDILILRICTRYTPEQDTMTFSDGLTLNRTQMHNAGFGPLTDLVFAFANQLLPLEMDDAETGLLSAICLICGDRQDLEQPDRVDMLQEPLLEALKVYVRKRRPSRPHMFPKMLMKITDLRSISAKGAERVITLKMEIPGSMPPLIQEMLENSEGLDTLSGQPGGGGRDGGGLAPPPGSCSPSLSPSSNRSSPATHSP

Consider `Cc1ccc(N(C)C)cc1`, for which the outcome in assay [1], in [2], in assay [3], in assay [4], in [5] and in assay [6] was inactive. Also, the result in [7], in assay [8], in assay [9], in assay [10], in assay [11] and in assay [12] was inactive. Also, the compound was classed as inactive in assay [13], in [14], in assay [15], in [16], in assay [17] and in assay [18]. Besides, the call in assay [19] was inactive.
By AC50 is commonly meant the concentration giving half of the maximal activity seen. As for `CCCCOC(=O)CCCCCCCCC(=O)OCCCC`, the result in assay [1], in [2], in [4], in assay [6], in [7] and in assay [8] was inactive. Also, the call in assay [9], in assay [20], in assay [10], in [12], in assay [13] and in [14] was inactive. For the same compound, the compound was classed as inactive in assay [15], in [16], in assay [17], in assay [18] and in [19]. In addition, the AC50 is 144 µM (active) in assay [5] and 142 µM (active) in assay [11].
Turning to `CNC(=O)[C@H]1O[C@@H](n2cnc3c(NCc4cc(Cl)ccc4OCc4cc(C)no4)ncnc32)[C@H](O)[C@@H]1N`, the outcome in [1], in assay [2], in [3], in assay [4], in assay [5] and in assay [6] was inactive. Moreover, the outcome in assay [7], in assay [8], in [9], in [10], in assay [11] and in assay [12] was inactive. In addition, the outcome in assay [13], in assay [14], in [15], in assay [16], in assay [17] and in assay [18] was inactive. Further, in assay [19], the compound was called inactive.
As to `NCCO`, in assay [20], the compound was called inactive.
